SRC2 inh = inhibits human steroid receptor coactivator 2 | AID 651957 | HEK293 GAL4-SRC2 luciferase reporter, luminescence | inhibition, % at 9 µM | Q15596 | actives 0.17% (n = 370,000);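 active means inhibition above the mean inhibition of all tested compounds plus 3 SD, set per campaign, cut at about 52% in these data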;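 further: 0% = DMSO treated cells and 100% = cells given Gossypol at 36 µM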
LRH-1 inv ag = inverse agonists of human LRH-1 (NR5A2) | O00482 | actives 0.13% (n = 360,000) | AID 602396 | inhibition, % at 3.6 µM | HEK293T StAR-luciferase reporter, LRH-1 transfected, 24 h;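 active means inhibition above the mean inhibition of all tested compounds plus 3 SD, cut at about 73% in these data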;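 further: 0% = DMSO wells and 100% = reporter-only cells lacking LRH-1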
SRC3 inh = inhibits human SRC3 coactivator; AID 588352; HEK293 GAL4-SRC3 luciferase reporter, luminescence; inhibition, % at 3.6 µM; actives 0.17% (n = 360,000);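 active means inhibition above a per-campaign cutoff, the mean of all compounds plus 3 SD, cut at about 60% in these data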;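 further: 0% = DMSO-treated cells and 100% = gossypol-treated cells at 36 µM; higher means less SRC3-driven luciferase light from the GAL4 reporter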
NCOA1 inh = inhibitors of human steroid receptor coactivator 1 (SRC1); actives 0.12% (n = 360,000); Q15788; inhibition, % at 3.6 µM; HEK293 GAL4-SRC1 luciferase reporter, luminescence;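 active means inhibition above the campaign mean plus 3 SD, with each screening campaign given its own cutoff, cut at about 60% in these data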;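 further: 0% = DMSO treated cells and 100% = gossypol at 36 µM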
GalR3 antagonist = antagonists of human GalR3 | O60755 | HEK293 GalR3-CNG cAMP membrane potential fluorescence; galR3 body fused to GalR1 C-terminus | inhibition, % at 3 µM | actives 0.44% (n = 360,000) | AID 651719;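 active means inhibition above the screen-wide average plus 3 SD, cut at about 13% in these data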;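 further: forskolin and galanin both at EC90 stimulate the cells; cAMP rise reported by CNG channel membrane potential dye signal; 0% = forskolin plus galanin with DMSO and 100% = forskolin alone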
Target sequence (O60755 1-299 limits assumed): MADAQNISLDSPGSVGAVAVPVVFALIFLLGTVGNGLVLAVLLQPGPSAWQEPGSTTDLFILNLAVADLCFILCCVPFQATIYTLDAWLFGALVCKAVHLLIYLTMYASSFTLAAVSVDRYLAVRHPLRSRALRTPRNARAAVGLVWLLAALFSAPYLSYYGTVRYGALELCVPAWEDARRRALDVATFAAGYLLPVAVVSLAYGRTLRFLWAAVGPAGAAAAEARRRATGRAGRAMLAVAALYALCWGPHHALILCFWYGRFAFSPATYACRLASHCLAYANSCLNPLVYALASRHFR
COUP-TFII inh = NR2F2 (human) inhibition, primary screen. inhibition, % at 8.6 µM. HEK293T NGFI-A luciferase reporter, luminescence. actives 0.7% (n = 370,000). AID 686940;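 active means inhibition above a per-plate cutoff, mean inhibition of test wells between control levels plus 3 SD, cut at about 38% in these data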;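 further: cells cotransfected with COUP-TFII expression vector driving the NGFI-A reporter; 0% = median of COUP-TF2 test wells and 100% = reporter-only cells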
Gal4-VP16 ctr = VP16 inhibition counter-screen for COUP-TFII; shares compounds with COUP-TFII inh; HEK293 Gal4-VP16 luciferase reporter, luminescence; inhibition, % at 8.5 µM; actives 25% (n = 2,500); AID 687007; in the data active means inhibition above about 13%
NR2F2 inh conf = COUP-TFII (NR2F2) inhibition, confirmation assay. actives 45% (n = 2,500). shares compounds with COUP-TFII inh. AID 687008. inhibition, % at 8.5 µM. HEK293 NGFI-A luciferase reporter, luminescence;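 active means mean inhibition over three repeats above a set limit taken from the earlier primary screen, cut at about 38% in these data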;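 further: 100% = cells given the luciferase reporter alone without the COUP-TF2 vector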
* = called active by the depositor. The list is not random: actives were taken first. Their share in the collection is about 1.1%.

CCC[N+]1(CC#CCC(c2ccccc2)c2ccccc2)CCCCC1 was read as SRC2 inh 19, LRH-1 inv ag 55, SRC3 inh 34, NCOA1 inh 35, GalR3 antagonist -8, COUP-TFII inh 52*, Gal4-VP16 ctr 11 and NR2F2 inh conf 31.
`COc1ccc(C=Nn2c(-c3n[nH]c4c3CCC4)n[nH]c2=S)cc1OCc1ccccc1` gave SRC2 inh 18 and COUP-TFII inh 16.
For Cc1ccc(OCc2nnc(SCc3nc4ccccc4[nH]3)n2Cc2ccco2)cc1 the results were SRC2 inh -3, LRH-1 inv ag 6, SRC3 inh 8, NCOA1 inh -2, GalR3 antagonist -3, COUP-TFII inh 42*, Gal4-VP16 ctr -3 and NR2F2 inh conf 17.
`CC(C)(C)c1ccc(CC(=O)N2CCC2(C)C(=O)Nc2ccc3[nH]ncc3c2)cc1` (stereo not drawn) gave SRC2 inh 19, LRH-1 inv ag -23, SRC3 inh -2, NCOA1 inh 0, GalR3 antagonist -4 and COUP-TFII inh -2.
O=C(NCc1ccccc1)[C@H]1CCCN1C(=O)[C@H]1CCCN1C(=O)c1ccc(F)c(F)c1 was read as SRC2 inh -1, GalR3 antagonist -4 and COUP-TFII inh 0.
CC(=O)N1c2ccc(S(=O)(=O)N3CCCC(C(=O)Nc4ccc(F)cc4)C3)cc2CC1C (stereo not drawn) was read as SRC2 inh 23, LRH-1 inv ag 22, SRC3 inh 10, NCOA1 inh 7, GalR3 antagonist 2, COUP-TFII inh 46*, Gal4-VP16 ctr 3 and NR2F2 inh conf 22.
Screening C#CCN(C[C@H]1[C@H](OC(=O)Nc2c(C)noc2C)[C@H](OC(=O)Nc2c(C)noc2C)CN(C(=O)OC(C)C)N1C(=O)OC(C)C)S(=O)(=O)c1ccc(C)cc1 returned SRC2 inh 17, GalR3 antagonist -6 and COUP-TFII inh 6.
CC(=O)N(/N=C1\Sc2ccccc2C1=O)c1ccc(C)cc1C was read as SRC2 inh 26, LRH-1 inv ag 63, SRC3 inh 64*, NCOA1 inh 54, GalR3 antagonist -4, COUP-TFII inh 64*, Gal4-VP16 ctr 24* and NR2F2 inh conf 76*.
CC(=O)c1cccc(NC(=O)C2CCCN2S(=O)(=O)c2cccs2)c1 (stereo not drawn) was read as SRC2 inh 5, LRH-1 inv ag 11, SRC3 inh -1, NCOA1 inh 7, GalR3 antagonist -5 and COUP-TFII inh 1.
Screening O=C(O)Cn1cnc2c(OCc3ccccc3)ncnc21 returned SRC2 inh 18, LRH-1 inv ag 0, SRC3 inh -36, NCOA1 inh 3, GalR3 antagonist -1 and COUP-TFII inh -9.
Screening CCCCCCCCn1ccc(=N)cc1 returned SRC2 inh 19, LRH-1 inv ag 11, SRC3 inh 25, NCOA1 inh 9, GalR3 antagonist -4, COUP-TFII inh 42*, Gal4-VP16 ctr -5 and NR2F2 inh conf 30.
For O=C(CCCN1C(=O)S/C(=C\c2ccccc2)C1=O)NNC(=O)c1ccccc1O the results were SRC2 inh 78*, LRH-1 inv ag 42, SRC3 inh 71*, NCOA1 inh 60, GalR3 antagonist -2, COUP-TFII inh 61*, Gal4-VP16 ctr 82* and NR2F2 inh conf 87*.
Screening O=C(CSc1nnc(SCc2cccc3ccccc23)s1)Nc1ccc(Oc2ccccc2)cc1 returned SRC2 inh 5 and COUP-TFII inh -3.
Screening Clc1ccc(-c2nnc(CSc3nnc(-c4cccs4)n3Cc3ccccc3)o2)cc1 returned SRC2 inh 25, LRH-1 inv ag 41, SRC3 inh 21, NCOA1 inh 27, GalR3 antagonist 3, COUP-TFII inh 51*, Gal4-VP16 ctr 8 and NR2F2 inh conf 47*.
For Nc1ccc(C(=O)N/N=C/c2sc(N3CCOCC3)nc2-c2ccccc2)cc1 the results were SRC2 inh -18, LRH-1 inv ag 1, SRC3 inh 6, NCOA1 inh -14, GalR3 antagonist -1 and COUP-TFII inh -27.
For CC(=O)Nc1ccc(S(=O)(=O)N2CCN=C2SCc2ccc([N+](=O)[O-])cc2)cc1 the results were SRC2 inh 16, LRH-1 inv ag 21, SRC3 inh 27, NCOA1 inh 13, GalR3 antagonist -3, COUP-TFII inh 48*, Gal4-VP16 ctr 1 and NR2F2 inh conf 22.
`CC(=O)Nc1ccc(C(=O)Nc2cccc(S(=O)(=O)N(C)c3ccccc3)c2)cc1` gave SRC2 inh 3, LRH-1 inv ag 11, SRC3 inh -21, NCOA1 inh -22, GalR3 antagonist -7 and COUP-TFII inh 16.
Screening CC(C)(C)C(=O)NCCCc1nc2ccccc2n1CCCOc1ccc(Cl)cc1 returned SRC2 inh 46, LRH-1 inv ag 5, SRC3 inh 19, NCOA1 inh -2, GalR3 antagonist -2, COUP-TFII inh 60*, Gal4-VP16 ctr 0 and NR2F2 inh conf 22.
COc1ccc(Cl)cc1-c1cc(C(=O)Nc2ccc(C)c(NS(C)(=O)=O)c2)[nH]n1 was read as SRC2 inh 25, LRH-1 inv ag 8, SRC3 inh 2, NCOA1 inh 14, GalR3 antagonist -5, COUP-TFII inh 38*, Gal4-VP16 ctr -10 and NR2F2 inh conf -4.
CC(C)OCCCNC(=O)C1CCC(CNS(=O)(=O)c2ccc(Cl)cc2)CC1 (stereo not drawn) was read as SRC2 inh 6, LRH-1 inv ag 7, SRC3 inh 17, NCOA1 inh 4, GalR3 antagonist -1 and COUP-TFII inh -27.
`O=C(CSc1nc2ccccc2[nH]1)NN=Cc1ccccc1C(=O)O` gave SRC2 inh -60 and COUP-TFII inh -29.
Screening OCC1OC(n2ccc3c(NO)ncnc32)C(O)C1O (stereo not drawn) returned SRC2 inh 41, LRH-1 inv ag 98*, SRC3 inh 85*, NCOA1 inh 69*, GalR3 antagonist -5, COUP-TFII inh 47*, Gal4-VP16 ctr 27* and NR2F2 inh conf 28.
For Cc1cccnc1NC(=O)C1CCN(S(=O)(=O)c2c(C)noc2/C=C/c2ccco2)CC1 the results were SRC2 inh -18, LRH-1 inv ag 26, SRC3 inh -3, NCOA1 inh 4, GalR3 antagonist 0 and COUP-TFII inh 20.
